{"source": "the supplement of paper PMC7724964", "data": [{"target": "T1, ARID4A 568-634 Tudor-knot (domain begin residue: 568, domain end residue: 634), P29374", "T1 chain": "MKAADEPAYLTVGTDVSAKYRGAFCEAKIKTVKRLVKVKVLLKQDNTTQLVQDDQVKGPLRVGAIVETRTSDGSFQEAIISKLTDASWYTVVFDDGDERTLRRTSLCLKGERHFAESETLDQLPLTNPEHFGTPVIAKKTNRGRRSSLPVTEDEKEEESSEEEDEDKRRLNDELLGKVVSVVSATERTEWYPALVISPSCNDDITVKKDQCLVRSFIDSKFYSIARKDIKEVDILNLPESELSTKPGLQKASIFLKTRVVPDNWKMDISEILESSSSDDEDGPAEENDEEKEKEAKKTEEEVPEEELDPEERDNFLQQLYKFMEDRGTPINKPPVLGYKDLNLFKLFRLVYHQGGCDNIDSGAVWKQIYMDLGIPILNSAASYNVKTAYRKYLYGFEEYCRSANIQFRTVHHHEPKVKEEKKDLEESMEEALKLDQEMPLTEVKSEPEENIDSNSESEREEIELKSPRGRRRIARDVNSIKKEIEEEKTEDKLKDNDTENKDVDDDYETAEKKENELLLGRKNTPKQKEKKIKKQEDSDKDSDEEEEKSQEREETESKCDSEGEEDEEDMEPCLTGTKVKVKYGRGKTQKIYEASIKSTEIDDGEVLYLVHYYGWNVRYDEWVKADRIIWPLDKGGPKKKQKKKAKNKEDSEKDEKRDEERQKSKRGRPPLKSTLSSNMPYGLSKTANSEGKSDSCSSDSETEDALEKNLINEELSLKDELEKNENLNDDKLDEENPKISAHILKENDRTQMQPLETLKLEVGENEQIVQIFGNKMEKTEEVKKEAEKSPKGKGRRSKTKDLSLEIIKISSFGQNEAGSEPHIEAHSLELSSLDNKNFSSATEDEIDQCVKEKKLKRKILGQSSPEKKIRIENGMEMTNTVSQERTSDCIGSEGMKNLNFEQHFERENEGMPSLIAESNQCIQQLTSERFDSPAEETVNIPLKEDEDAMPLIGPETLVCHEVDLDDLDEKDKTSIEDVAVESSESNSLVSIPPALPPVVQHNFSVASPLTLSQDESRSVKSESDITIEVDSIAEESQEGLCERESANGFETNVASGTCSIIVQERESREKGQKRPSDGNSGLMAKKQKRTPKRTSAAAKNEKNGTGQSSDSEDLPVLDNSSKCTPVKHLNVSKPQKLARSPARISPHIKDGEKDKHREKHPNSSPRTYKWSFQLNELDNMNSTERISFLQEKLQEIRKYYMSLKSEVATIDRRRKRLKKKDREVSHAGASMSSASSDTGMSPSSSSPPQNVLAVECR", "assay": "phage ELISA signal ratio (GST-PRM binding over GST background); higher = stronger binding of peptide-phage to the PRM", "description": "(§1)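 Phage-displayed random hexadecapeptides (Cys-free, flanked by invariant Gly linkers, fused to the M13 P8 major coat protein) were selected over 5 rounds against GST-fused human PRM domains. Individual clones from rounds 4-5 were tested by phage ELISA, and positive clones binding the target but not GST were sequenced. Values are the ELISA signal ratio of target over background (GST); the background signal is given separately.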", "values": [{"binder": "WGWDEMLNDPEIMRIV", "phage ELISA signal ratio": 12.7}]}, {"target": "KMT2C 1055-1137 PHD (domain begin residue: 1055, domain end residue: 1137)", "assay": "phage ELISA signal ratio (GST-PRM binding over GST background); higher = stronger binding of peptide-phage to the PRM", "description": "as §1", "values": [{"binder": "WGWDEMLNDPEIMRIV", "phage ELISA signal ratio": 8.35}]}, {"target": "T2, LBR 1-67 LBR_tudor (domain begin residue: 1, domain end residue: 67), Q14739", "T2 chain": "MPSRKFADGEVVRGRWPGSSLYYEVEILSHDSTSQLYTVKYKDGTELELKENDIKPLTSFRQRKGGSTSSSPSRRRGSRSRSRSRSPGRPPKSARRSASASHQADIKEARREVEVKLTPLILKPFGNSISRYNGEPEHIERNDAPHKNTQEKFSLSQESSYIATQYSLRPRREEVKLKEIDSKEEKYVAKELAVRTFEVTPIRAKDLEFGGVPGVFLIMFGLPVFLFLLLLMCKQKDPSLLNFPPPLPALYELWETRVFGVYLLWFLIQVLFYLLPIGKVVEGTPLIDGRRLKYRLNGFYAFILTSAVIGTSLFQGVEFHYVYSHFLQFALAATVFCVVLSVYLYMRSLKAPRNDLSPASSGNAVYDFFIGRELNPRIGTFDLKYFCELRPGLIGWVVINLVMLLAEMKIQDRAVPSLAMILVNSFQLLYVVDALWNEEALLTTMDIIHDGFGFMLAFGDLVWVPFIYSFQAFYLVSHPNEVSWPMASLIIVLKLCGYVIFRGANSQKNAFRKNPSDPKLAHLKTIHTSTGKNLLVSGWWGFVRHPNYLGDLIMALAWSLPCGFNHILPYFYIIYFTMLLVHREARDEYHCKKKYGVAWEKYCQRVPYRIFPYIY", "assay": "phage ELISA signal ratio (GST-PRM binding over GST background); higher = stronger binding of peptide-phage to the PRM", "description": "as §1", "values": [{"binder": "WGWDEMLNDPEIMRIV", "phage ELISA signal ratio": 7.63}]}, {"target": "PAF1 165-376 Paf1 (domain begin residue: 165, domain end residue: 376), Q8N7H5", "assay": "phage ELISA signal ratio (GST-PRM binding over GST background); higher = stronger binding of peptide-phage to the PRM", "description": "as §1", "values": [{"binder": "WGWDEMLNDPEIMRIV", "phage ELISA signal ratio": 6.83}]}, {"target": "RBBP8 722-897 SAE2 (domain begin residue: 722, domain end residue: 897), Q99708", "sequence (Q99708 whole entry)": "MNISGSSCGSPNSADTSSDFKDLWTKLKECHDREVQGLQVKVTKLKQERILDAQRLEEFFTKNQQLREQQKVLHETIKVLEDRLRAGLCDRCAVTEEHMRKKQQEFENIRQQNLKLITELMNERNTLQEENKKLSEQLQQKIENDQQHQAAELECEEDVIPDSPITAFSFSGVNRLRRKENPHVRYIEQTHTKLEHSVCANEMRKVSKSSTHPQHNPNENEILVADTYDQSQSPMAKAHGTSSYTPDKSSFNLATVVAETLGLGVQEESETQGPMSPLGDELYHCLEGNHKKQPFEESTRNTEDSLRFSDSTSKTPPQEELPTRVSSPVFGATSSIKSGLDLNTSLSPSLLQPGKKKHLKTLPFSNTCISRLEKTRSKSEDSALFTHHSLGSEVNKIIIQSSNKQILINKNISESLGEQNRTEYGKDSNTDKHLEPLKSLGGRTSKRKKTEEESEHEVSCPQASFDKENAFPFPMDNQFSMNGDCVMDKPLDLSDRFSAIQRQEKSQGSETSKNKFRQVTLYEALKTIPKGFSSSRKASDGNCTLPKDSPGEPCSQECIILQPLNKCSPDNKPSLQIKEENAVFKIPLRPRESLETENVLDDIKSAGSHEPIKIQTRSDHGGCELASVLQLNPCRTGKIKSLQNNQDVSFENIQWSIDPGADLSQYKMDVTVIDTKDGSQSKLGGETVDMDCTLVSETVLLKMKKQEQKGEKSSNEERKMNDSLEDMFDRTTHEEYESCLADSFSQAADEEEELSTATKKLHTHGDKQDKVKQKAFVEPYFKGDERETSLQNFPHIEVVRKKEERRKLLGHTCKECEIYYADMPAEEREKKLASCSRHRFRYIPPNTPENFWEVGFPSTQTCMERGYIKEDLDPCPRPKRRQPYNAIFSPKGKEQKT", "assay": "phage ELISA signal ratio (GST-PRM binding over GST background); higher = stronger binding of peptide-phage to the PRM", "description": "as §1", "values": [{"binder": "WGWDEMLNDPEIMRIV", "phage ELISA signal ratio": 6.44}]}, {"target": "SETD1A 2-220 RRM_1 (domain begin residue: 2, domain end residue: 220), O15047", "sequence (O15047 whole entry)": "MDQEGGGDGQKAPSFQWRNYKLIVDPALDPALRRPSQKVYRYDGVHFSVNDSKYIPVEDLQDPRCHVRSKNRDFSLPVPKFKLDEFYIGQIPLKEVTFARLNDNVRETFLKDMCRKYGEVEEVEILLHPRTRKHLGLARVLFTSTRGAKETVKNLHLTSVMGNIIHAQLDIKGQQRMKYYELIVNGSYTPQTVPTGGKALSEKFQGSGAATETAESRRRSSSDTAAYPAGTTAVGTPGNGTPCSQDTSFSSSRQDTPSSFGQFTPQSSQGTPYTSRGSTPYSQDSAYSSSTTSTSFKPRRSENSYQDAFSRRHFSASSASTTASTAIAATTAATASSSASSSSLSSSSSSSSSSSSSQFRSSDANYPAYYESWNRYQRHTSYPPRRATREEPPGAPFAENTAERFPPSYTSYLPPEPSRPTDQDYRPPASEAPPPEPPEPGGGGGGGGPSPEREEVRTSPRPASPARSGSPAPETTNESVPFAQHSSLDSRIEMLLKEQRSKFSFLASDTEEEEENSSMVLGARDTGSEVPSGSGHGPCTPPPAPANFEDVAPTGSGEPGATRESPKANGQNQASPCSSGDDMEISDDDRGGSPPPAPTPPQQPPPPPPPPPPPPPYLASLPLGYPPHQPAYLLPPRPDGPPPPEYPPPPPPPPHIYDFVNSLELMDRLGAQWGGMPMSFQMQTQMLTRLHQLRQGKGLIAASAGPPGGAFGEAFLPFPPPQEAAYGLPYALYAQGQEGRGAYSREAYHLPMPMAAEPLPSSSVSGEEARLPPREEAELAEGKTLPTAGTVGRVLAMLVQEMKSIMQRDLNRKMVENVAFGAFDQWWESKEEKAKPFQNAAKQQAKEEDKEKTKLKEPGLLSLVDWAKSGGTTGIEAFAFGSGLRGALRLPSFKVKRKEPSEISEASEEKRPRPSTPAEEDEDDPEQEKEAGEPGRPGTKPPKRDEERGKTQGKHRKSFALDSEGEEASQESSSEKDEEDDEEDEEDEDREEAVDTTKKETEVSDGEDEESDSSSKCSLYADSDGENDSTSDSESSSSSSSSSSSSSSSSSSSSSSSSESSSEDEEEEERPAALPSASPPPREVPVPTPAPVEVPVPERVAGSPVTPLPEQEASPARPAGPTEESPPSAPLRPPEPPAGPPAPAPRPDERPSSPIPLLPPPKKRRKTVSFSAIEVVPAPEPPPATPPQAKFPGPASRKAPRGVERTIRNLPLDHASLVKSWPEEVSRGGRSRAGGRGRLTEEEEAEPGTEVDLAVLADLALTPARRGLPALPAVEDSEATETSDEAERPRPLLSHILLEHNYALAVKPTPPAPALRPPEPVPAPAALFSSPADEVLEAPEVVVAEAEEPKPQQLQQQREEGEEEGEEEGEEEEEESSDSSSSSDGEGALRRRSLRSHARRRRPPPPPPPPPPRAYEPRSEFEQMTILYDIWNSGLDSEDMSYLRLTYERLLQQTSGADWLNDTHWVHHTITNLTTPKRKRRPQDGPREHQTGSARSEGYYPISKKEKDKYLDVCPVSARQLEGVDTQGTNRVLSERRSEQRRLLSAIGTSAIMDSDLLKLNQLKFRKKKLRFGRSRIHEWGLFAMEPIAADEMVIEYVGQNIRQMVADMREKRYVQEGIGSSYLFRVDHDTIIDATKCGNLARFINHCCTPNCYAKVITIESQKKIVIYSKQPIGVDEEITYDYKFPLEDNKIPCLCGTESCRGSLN", "assay": "phage ELISA signal ratio (GST-PRM binding over GST background); higher = stronger binding of peptide-phage to the PRM", "description": "as §1", "values": [{"binder": "WGWDEMLNDPEIMRIV", "phage ELISA signal ratio": 7.71}]}, {"target": "T3, SND1 650-910 TUDOR+SNase (domain begin residue: 650, domain end residue: 910), Q7KZF4", "T3 chain": "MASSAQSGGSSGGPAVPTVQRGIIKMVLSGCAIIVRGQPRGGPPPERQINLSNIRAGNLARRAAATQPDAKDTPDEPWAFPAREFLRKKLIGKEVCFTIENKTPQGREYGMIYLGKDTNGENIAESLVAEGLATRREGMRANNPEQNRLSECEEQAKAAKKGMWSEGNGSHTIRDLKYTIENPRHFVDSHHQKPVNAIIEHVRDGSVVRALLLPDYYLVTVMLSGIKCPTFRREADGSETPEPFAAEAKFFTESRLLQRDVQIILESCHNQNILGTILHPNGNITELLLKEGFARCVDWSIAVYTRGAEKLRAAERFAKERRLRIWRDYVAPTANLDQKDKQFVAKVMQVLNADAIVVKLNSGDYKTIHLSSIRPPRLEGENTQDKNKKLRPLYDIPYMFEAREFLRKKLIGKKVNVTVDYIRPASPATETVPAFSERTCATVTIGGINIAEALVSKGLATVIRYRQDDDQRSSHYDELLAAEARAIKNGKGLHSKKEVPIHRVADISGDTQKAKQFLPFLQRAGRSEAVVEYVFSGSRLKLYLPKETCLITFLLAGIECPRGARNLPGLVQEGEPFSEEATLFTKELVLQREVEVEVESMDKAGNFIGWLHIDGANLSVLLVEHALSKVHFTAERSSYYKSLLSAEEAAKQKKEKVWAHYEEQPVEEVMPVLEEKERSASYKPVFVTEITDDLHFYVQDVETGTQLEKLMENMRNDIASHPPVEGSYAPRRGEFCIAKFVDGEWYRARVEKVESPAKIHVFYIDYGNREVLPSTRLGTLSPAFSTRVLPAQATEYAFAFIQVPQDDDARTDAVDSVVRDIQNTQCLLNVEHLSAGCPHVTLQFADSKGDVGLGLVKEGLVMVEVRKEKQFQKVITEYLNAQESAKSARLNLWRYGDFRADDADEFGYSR", "assay": "phage ELISA signal ratio (GST-PRM binding over GST background); higher = stronger binding of peptide-phage to the PRM", "description": "as §1", "values": [{"binder": "WGWDEMLNDPEIMRIV", "phage ELISA signal ratio": 8.1}]}, {"target": "T4, TDRD1 261-449 TUDOR (domain begin residue: 261, domain end residue: 449), Q9BXT4", "T4 chain": "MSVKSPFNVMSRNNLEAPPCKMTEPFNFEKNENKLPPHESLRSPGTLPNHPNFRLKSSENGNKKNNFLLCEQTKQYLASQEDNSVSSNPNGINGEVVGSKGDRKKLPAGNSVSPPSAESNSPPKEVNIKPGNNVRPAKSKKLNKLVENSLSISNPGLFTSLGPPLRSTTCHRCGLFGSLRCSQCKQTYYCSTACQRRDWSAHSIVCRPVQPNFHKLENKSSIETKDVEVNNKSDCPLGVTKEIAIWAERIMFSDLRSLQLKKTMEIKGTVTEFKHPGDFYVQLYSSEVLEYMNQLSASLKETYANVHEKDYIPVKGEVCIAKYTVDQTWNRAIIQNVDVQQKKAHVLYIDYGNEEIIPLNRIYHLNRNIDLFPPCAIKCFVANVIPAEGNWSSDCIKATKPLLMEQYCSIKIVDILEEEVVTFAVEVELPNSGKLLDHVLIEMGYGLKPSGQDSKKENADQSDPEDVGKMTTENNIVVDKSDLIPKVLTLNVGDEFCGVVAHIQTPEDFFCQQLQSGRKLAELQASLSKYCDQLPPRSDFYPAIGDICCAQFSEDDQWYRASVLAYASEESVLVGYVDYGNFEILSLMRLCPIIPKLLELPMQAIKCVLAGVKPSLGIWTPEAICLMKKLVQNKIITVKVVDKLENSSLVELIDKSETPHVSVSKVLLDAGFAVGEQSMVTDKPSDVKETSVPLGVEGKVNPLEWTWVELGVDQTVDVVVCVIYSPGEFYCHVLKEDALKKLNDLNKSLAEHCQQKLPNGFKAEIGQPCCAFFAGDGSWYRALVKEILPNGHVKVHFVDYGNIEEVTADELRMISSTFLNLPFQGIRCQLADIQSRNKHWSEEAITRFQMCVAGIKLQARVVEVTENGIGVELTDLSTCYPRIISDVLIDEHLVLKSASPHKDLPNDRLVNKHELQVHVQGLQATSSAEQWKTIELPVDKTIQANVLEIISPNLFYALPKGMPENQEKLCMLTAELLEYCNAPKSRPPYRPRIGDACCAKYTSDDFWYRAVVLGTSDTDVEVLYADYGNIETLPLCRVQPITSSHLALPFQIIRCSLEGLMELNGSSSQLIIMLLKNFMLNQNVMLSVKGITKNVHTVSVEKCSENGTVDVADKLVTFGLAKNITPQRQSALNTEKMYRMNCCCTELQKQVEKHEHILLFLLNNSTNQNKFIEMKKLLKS", "assay": "phage ELISA signal ratio (GST-PRM binding over GST background); higher = stronger binding of peptide-phage to the PRM", "description": "as §1", "values": [{"binder": "WGWDEMLNDPEIMRIV", "phage ELISA signal ratio": 10.8}]}, {"target": "T5, ZGPAT 120-268 zf-CCCH+TUDOR (domain begin residue: 120, domain end residue: 268), Q8N5A5", "T5 chain": "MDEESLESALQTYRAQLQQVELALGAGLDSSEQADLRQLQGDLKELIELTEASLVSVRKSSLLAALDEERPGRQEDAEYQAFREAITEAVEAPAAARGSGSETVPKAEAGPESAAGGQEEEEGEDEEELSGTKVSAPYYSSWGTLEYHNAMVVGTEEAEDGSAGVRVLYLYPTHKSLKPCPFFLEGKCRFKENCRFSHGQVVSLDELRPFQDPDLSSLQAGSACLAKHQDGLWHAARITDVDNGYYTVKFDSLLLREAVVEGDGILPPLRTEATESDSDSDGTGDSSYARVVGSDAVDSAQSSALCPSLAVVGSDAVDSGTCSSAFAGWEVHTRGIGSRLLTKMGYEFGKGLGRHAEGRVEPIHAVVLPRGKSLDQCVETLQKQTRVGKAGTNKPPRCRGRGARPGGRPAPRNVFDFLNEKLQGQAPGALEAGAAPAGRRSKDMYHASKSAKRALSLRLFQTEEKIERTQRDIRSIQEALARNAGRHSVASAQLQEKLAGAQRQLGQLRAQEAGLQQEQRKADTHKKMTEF", "assay": "phage ELISA signal ratio (GST-PRM binding over GST background); higher = stronger binding of peptide-phage to the PRM", "description": "as §1", "values": [{"binder": "WGWDEMLNDPEIMRIV", "phage ELISA signal ratio": 7.66}]}, {"target": "T6, BTN1A1 285-479 SPRY (domain begin residue: 285, domain end residue: 479), Q13410", "T6 chain": "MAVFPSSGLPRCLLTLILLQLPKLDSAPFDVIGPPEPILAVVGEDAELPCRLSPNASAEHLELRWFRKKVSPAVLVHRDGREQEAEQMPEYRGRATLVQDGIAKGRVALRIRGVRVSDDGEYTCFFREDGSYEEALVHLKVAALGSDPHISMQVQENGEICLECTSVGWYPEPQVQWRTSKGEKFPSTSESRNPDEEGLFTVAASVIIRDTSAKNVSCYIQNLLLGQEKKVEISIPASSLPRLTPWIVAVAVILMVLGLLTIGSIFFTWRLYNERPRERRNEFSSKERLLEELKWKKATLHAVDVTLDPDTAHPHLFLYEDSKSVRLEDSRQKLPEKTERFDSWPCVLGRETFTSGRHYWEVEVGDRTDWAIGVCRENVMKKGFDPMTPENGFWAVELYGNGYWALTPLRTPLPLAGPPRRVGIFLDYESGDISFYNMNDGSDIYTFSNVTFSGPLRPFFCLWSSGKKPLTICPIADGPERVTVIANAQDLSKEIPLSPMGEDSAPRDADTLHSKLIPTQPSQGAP", "assay": "phage ELISA signal ratio (GST-PRM binding over GST background); higher = stronger binding of peptide-phage to the PRM", "description": "as §1", "values": [{"binder": "SWDHWDEKMTSMVVFM", "phage ELISA signal ratio": 9.92}]}]}
